Holding throughout (assay): NCI-60 one-dose screen, 48 h (100 = growth as untreated, 0 = no growth, -100 = all killed)
The subject of experiment [1] is DU-145 prostate. The settings on record: 10 µM unless noted.
The test system of experiment [2] is K-562 leukemia. The settings on record: 10 µM unless noted.
For experiment [3], the system named is MALME-3M melanoma. Particulars: 10 µM unless noted.
Experiment [4] has as its system MDA-MB-231 breast. Particulars: 10 µM unless noted.
In experiment [5] the test system is RXF 393 renal. Particulars: 10 µM unless noted.
The subject of experiment [6] is SF-268 CNS. Particulars: 10 µM unless noted.
Experiment [7] concerns SF-295 CNS. Particulars: 10 µM unless noted.
For experiment [8], the system named is SF-539 CNS. Particulars: 10 µM unless noted.
The subject of experiment [9] is UACC-257 melanoma. The settings on record: 10 µM unless noted.
In experiment [10] the test system is M14 melanoma. The settings on record: 10 µM unless noted.
Experiment [11] relates to HCT-15 colon. The settings on record: 10 µM unless noted.
For experiment [12], the system named is HT29 colon. The settings on record: 10 µM unless noted.
For experiment [13], the system named is SNB-75 CNS. The settings on record: 10 µM unless noted.
Experiment [14] relates to SNB-19 CNS. The settings on record: 10 µM unless noted.
Experiment [15] concerns U251 CNS. The settings on record: 10 µM unless noted.
Experiment [16] relates to PC-3 prostate. Particulars: 10 µM unless noted.
Experiment [17] has as its system SK-MEL-5 melanoma. Particulars: 10 µM unless noted.
In experiment [18] the test system is UACC-62 melanoma. Particulars: 10 µM unless noted.
For experiment [19], the system named is LOX IMVI melanoma. Particulars: 10 µM.
Experiment [20] deals with SK-MEL-28 melanoma. The settings on record: 10 µM unless noted.

Structures are written as SMILES. This is part of a sample that, as a whole, favours compounds with a hit. Of some 83,000 tested, about 20% had one in any assay.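 Treatment: one concentration, 48 hours, 96-well format. Scoring: percent growth, with anything below 10 considered active.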 Values without a mark were called inactive. Activity calls are given as the source filed them.

Consider `C#CCOc1ccc(/C=N/Nc2nc(-c3cc4cc(OC)ccc4oc3=O)cs2)cc1OC`, for which the growth in experiment [1] was 31.5%; in experiment [2], 34.7%; in experiment [3], 2.64% (active); in experiment [4] it was 44%; in [5], -88.8% (active); in experiment [6], 57.2%. Further, the growth was 41.2% in experiment [7]; 28.2% in experiment [8]; 54.7% in experiment [9]; 42.2% in experiment [10]; 60.5% in [11]; 29.2% in [12]. Also, the growth is 102% in experiment [13]; 75.3% in [14]; 38.5% in [15]; 20.8% in experiment [16]; 39.2% in [17]; 54.4% in experiment [18]. The values for the growth in experiment [19] and in [20] were 22.8% and 18.9%, respectively.

On to `COC(OC)C1=C(C)OC(N)=C(C#N)C12C(=O)Nc1ccccc12` (stereo not given), for which the growth in experiment [1] was 105%; in experiment [2], 82%; in [3], 87.2%; in experiment [4] it was 102%; in experiment [5], 109%; in experiment [6], 104%. For the same molecule, the growth in [7] is 138%; in [8], 100%; in experiment [9], 100%; in experiment [10], 94.9%; in experiment [11], 94.6%; in experiment [12], 102%. In addition, the growth in experiment [13] was 103%; in [14] it was 97%; in [15], 99.4%; in experiment [16], 92.8%; in experiment [17], 92.4%; in experiment [18], 81.1%. The growth is 28.4% in experiment [19] and 85% in [20].

`CCCS(=O)(=O)N1CCCC(C(=O)Nc2nc3ccc(NC(=O)c4ccc(F)c(OC)c4F)cc3s2)C1` (stereo not given): the growth in experiment [1] is 72.7%; in experiment [2], 27.6%; in experiment [3] it was 52.7%; in experiment [4], 62.9%; in experiment [5], 8.45% (active); in experiment [6] it was 56.9%. The growth in experiment [7] is 23%; in experiment [8] it was 47.2%; in experiment [9], 25.2%; in experiment [10], 56.7%; in experiment [11], 37.1%; in [12] it was 54.2%. Besides, the growth was 64.1% in [13]; 63.7% in [14]; 51.5% in experiment [15]; 37.3% in experiment [16]; -41% (active) in experiment [17]; 45.4% in [18]. The results for the growth in experiment [19] and in experiment [20] were 37.6% and 59.9%, respectively.

For the molecule `Cn1cc(-c2cc(N)n3nc(-c4cn(C)c5ccccc45)cc3n2)c2cc(Cl)ccc21`, the growth was 22% in experiment [1]; 1.57% (active) in experiment [2]; -77% (active) in experiment [3]; -45.4% (active) in experiment [4]; -73.7% (active) in experiment [5]; -46.4% (active) in experiment [6]. The growth was -53.8% (active) in experiment [7]; -69.3% (active) in [8]; -59.9% (active) in [9]; -78.3% (active) in [10]; -78.3% (active) in experiment [11]; -67.2% (active) in [12]. The growth in [13] is -44% (active); in [14] it was -0.728% (active); in experiment [15], -74.5% (active); in experiment [16] it was -38.1% (active); in experiment [17] it was -67% (active); in experiment [18] it was -56.2% (active). In addition, the growth is -86.5% (active) in [19] and -86.7% (active) in experiment [20].

With `CN(C)c1nc(NCCNS(=O)(=O)c2ccc(C3=Nc4c(N)nc(N)nc4NC(c4ccc(F)cc4)C3)cc2)nc(Nc2ccc(F)cc2)n1` (stereo not given), the growth was 54.2% in experiment [1]; 3.61% (active) in [2]; 47.1% in [3]; 20.8% in [4]; 16.5% in experiment [5]; 31.9% in [6]. Further, the growth was 57.3% in experiment [7]; -25.3% (active) in [8]; 59.3% in [9]; 28% in [10]; 44.7% in [11]; 10% in experiment [12]. Also, the growth was 58.6% in [13]; 46.1% in experiment [14]; 31.6% in experiment [15]; 18.9% in experiment [16]; 21.3% in experiment [17]; 45.2% in experiment [18]. Also, the growth was -40% (active) in experiment [19] and 55.4% in [20].

With `COC(=O)/C=C/c1cccc2c1C(=O)NC(C)(c1cc3ccccc3oc1=O)N2` (stereo not given), the growth in experiment [1] was 62.7%; in [2], 56.6%; in experiment [3], 58.7%; in [4], 76.3%; in experiment [5], 58.9%; in [6] it was 82.3%. The growth in [7] was 84.9%; in [8] it was 73.2%; in experiment [9], 77.7%; in experiment [10], 41.7%; in experiment [11], 36.3%; in experiment [12], 69.8%. The growth in experiment [13] was 41.6%; in experiment [14], 81.5%; in experiment [15], 57.9%; in experiment [16], 58.9%; in [17], 78.5%; in [18], 42.8%. Moreover, the growth in experiment [19] was 38.9%; in experiment [20], 75.4%.

For the molecule `Cc1ccc(S(=O)(=O)c2nc(S(=O)(=O)c3ccc(C)cc3)c(N3CCN(C)CC3)s2)cc1`, the growth in [1] is 52.6%; in experiment [2], 15.7%; in [3] it was 73.5%; in experiment [4], 84.4%; in experiment [5], 30.3%; in [6] it was 78.7%. In addition, the growth is 102% in [7]; 57.5% in experiment [8]; 85.8% in [9]; 74% in experiment [10]; 24.6% in [11]; 56% in experiment [12]. The growth in experiment [13] is 91.3%; in [14], 85.7%; in experiment [15], 52.9%; in experiment [16], 78.8%; in [17], 63.2%; in experiment [18], 48%. Further, the growth in experiment [19] is 30.4%; in [20], 68.8%.

In the case of `COc1cccc(-c2nc(Nc3ccc(S(N)(=O)=O)cc3)c3ccccc3n2)c1`, the growth in experiment [1] was 29.4%; in experiment [2] it was 10.3%; in [3], 37.9%; in [4] it was 13.3%; in experiment [5] it was 12.5%; in experiment [6], 33.7%. The growth in [7] was 2.4% (active); in experiment [8], 11.9%; in [9] it was 68.4%; in experiment [10], 38.7%; in [11] it was 5.48% (active); in experiment [12] it was 13.8%. Further, the growth was 61.1% in [13]; 50.4% in experiment [14]; 40.3% in experiment [15]; 29.3% in [16]; 25.6% in experiment [17]; 37.5% in experiment [18]. The growth is 24.8% in [19] and 47.3% in experiment [20].

The record behind these values is PubChem BioAssay (NCI).
